# Values without a mark were called inactive. How the calls were made is not given here.
# Molecular target: Pantothenate synthetase (Mycobacterium tuberculosis (strain ATCC 25618 / H37Rv)) (UniProt P9WIL5)
# Assay: Recombinant Mtb pantothenate synthetase (PanC) inhibitors, coupled enzyme, confirmatory (AID 375);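 further: 0% = full reaction with vehicle and 100% = no enzyme background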
# Details: coupled enzyme assay; at 10 µM, stronger effect = higher value
# Pantothenate synthetase (Mycobacterium tuberculosis (strain ATCC 25618 / H37Rv)), sequence (P9WIL5 whole entry, looked up): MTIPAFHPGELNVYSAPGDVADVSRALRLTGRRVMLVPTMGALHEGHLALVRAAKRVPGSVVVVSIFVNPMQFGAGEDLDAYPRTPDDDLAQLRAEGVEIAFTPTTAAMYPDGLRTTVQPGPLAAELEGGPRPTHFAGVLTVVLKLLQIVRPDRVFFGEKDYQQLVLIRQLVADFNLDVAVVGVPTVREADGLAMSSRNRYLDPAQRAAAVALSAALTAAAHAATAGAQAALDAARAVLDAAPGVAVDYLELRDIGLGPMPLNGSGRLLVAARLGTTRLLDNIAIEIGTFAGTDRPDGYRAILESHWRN
row,SMILES,inhibition [%]
1,C[C@@H]1C[C@H]2[C@@H]3CCC4=CC(=O)C=C[C@]4(C)[C@@]3(F)[C@@H](O)C[C@]2(C)[C@@]1(O)C(=O)COP(=O)(O)O,5
2,S=C(c1cccs1)N1CCCC1,0
3,COCCCN(C)C1CCN(C(=O)Nc2ccc(F)cc2)CC1,0
4,CC(C)[C@H](NC(=O)NCc1ccc(Cl)cc1)C(=O)O,0
5,Cc1cc(NC(=O)Cn2cnc3c(cnn3C(C)(C)C)c2=O)no1,3
6,OC(COc1ccc2ccccc2c1)CN1CCOCC1 (stereo not given),0
7,CCOc1cccc(C(=O)N(Cc2ccco2)C2CCS(=O)(=O)C2)c1 (stereo not given),6
8,CCOC(=O)c1ccc2[nH]c3c(c2c1)CN(C)CC3,1
9,COC(=O)C(C#N)C(=C1C(=O)CC(C)(C)CC1=O)c1ccc(O)cc1 (stereo not given),0
10,CC(=O)c1cn(CC(=O)NCc2ccc3c(c2)OCO3)c2ccccc12,0
11,CC(=O)c1ccc(NS(=O)(=O)c2ccccc2)cc1,0
12,COc1ccccc1OCC(=O)N1CCN(c2ccccc2OC)CC1,0
13,COc1cccc(CN2CCN(C(=O)CC(C)C)CC2)c1,6
14,Cc1cc(C)cc(NC(=O)c2nnn(Cc3cc(C)ccc3C)c2N)c1,0
15,Oc1cccc(Nc2nc(NCC3CCCO3)c3ccccc3n2)c1 (stereo not given),1
16,CC(O)c1c(OCc2ccccc2)ncnc1OCc1ccccc1 (stereo not given),0
17,CCCCc1nc(NCCN2CCOCC2)c(C#N)c2c1COC(C)(C)C2,0
18,O=c1cc(NCc2ccccc2)nc2n1CCCS2,0
19,Cc1ccc(S(=O)(=O)NCC(c2cccnc2)N(C)C)cc1 (stereo not given),3
20,Cn1c(=O)c2c(nc(SCCCC#N)n2Cc2ccccc2F)n(C)c1=O,0

row,SMILES,inhibition [%]
1,CCCCOC(=O)Nc1nc2ccc(OC)cc2s1,5
2,CCCn1c2c(c(O)c(C(=O)NC)c1=O)CCCC2,5
3,Cn1c(-c2ccc(F)cc2)cnc1NCc1ccccc1,0
4,Cc1ccc(N(CC(O)CN2CCCC2)S(=O)(=O)c2ccc(C)cc2)cc1 (stereo not given),0
5,CC1(C)Cc2c(c(N3CCOCC3)nc3sc(C#N)c(N)c23)CS1,0
6,Cc1ccc(C)c2[nH]c(=O)c(CCNC(=O)CC(C)(C)C)cc12,4
7,O=S(=O)(c1ccc(F)c(Cl)c1)N1CCCC1,0
8,Nc1nc(CSc2nc3ccccc3[nH]2)nc(N2CCOCC2)n1,4
9,CCOC(=O)CCC(=O)O[C@H]1[C@H](O[C@@H]2[C@@H](C)[C@H](O[C@H]3C[C@@](C)(OC)[C@@H](O)[C@H](C)O3)[C@@H](C)C(=O)O[C@H](CC)[C@@](C)(O)[C@H](O)[C@@H](C)C(=O)[C@H](C)C[C@@]2(C)O)O[C@H](C)C[C@@H]1N(C)C,0
10,CCOc1cc(N2CCOCC2)c(OCC)cc1NC(=O)CSc1cccc[n+]1[O-],3
11,Cn1c(=O)c2c(nc(CN3CCCCC3)n2CCCc2ccccc2)n(C)c1=O,2
12,CCn1nc(C(=O)OCC(=O)N2CCc3ccccc32)c2ccccc2c1=O,7
13,c1ccc(-c2cc(CSc3nc4ccccc4[nH]3)on2)cc1,0
14,O=C(CSc1oc(-c2ccco2)nc1S(=O)(=O)c1ccccc1)NCC1CCCO1 (stereo not given),0
15,Cc1cc(C(=O)N2CCCc3ccccc32)no1,3
16,CCCC(OC(=O)CN1C(=O)COc2ccccc21)C(=O)NC1CCCC1 (stereo not given),0
17,O=C1NC(c2cccs2)Nc2ccccc21 (stereo not given),0
18,Cn1c(=O)c2c(ncn2CC(=O)OCC(=O)NC2CCCc3ccccc32)n(C)c1=O (stereo not given),3
19,COc1ccccc1Oc1ccc(S(=O)(=O)N2CCOCC2)cc1S(=O)(=O)N1CCOCC1,0
20,Nc1cc(=O)[nH]c(SCC(=O)Nc2ccc(Br)cc2)n1,2

# Reference: PubChem BioAssay
